Compound activity deposited in PubChem BioAssay by National Center for Advancing Translational Sciences (NCATS).
Sfp inh: qHTS Assay for Inhibitors of Bacillus subtilis Sfp phosphopantetheinyl transferase (PPTase); Biochemical Sfp PPTase activity, qHTS; Potency, µM, inactives show largest response in the series, negative = inhibition, actives largely listed as inhibitors; hit rate 3.5% among 310,000;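 also: the enzyme is Sfp with the accession as filed and its product quenches rhodamine fluorescence; 0% = enzyme reaction without inhibitor and -100% = no enzyme wells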
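Step 1, compound plus 15 nM Sfp-PPTase, 15 min, room temperature. Step 2, add rhodamine-CoA (5 uM) and BHQ-2-YbbR (12.5 uM). Step 3, read 525/598 nm fluorescence at 0 and 30 min.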
G9a inh: qHTS Assay for Inhibitors of Histone Lysine Methyltransferase G9a. Histone-lysine N-methyltransferase EHMT2 (Homo sapiens), Q96KQ7. G9a H3K9 monomethylation, AlphaScreen, 2 h. Potency, µM (top dose mostly 102 µM), inactives show at the highest dose activity, negative = inhibition, most hits filed as inhibitors. hit rate 8.8% among 350,000; also: % is scaled to controls: 0 for no effect and ±100 for the full control effect; nearly all actives have a fitted effect of over 75% in size
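Quantitative HTS format: methyltransferase activity on a biotin-tagged H3K9 peptide is measured by AlphaScreen, using a rabbit anti-monomethyl-H3K9 antibody with streptavidin donor and anti-IgG acceptor beads. Final levels are 20 nM enzyme, 500 nM peptide, 20 uM SAM; 2 h RT.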
HP1b binding inh: HTS for Inhibitors of HP1-beta Chromodomain Interactions with Methylated Histone Tails; Chromobox protein homolog 1 (Homo sapiens), P83916; hit rate 0.56% among 390,000; AID 540317, 2011; AlphaScreen HP1-beta / biotin-H3K9me3 peptide binding; Potency, µM (titrated, usually from 114 µM), for inactives: at the top dose activity change, negative = inhibition, most hits filed as inhibitors; also: nearly all actives have a fitted effect of over 70% in size
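HP1-beta protein (50 nM final) preincubated 30 min at room temperature with biotinylated H3(1-18)K9me3 peptide (50 nM) in PBS pH 7.4, 0.01% Tween-20, then compound added for 30 min. AlphaScreen streptavidin donor/nickel chelate acceptor beads (10 ug/mL final), 30 min dark, luminescence read.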
BAZ2B block: qHTS Assay for Inhibitors of BAZ2B; Bromodomain adjacent to zinc finger domain protein 2B (Homo sapiens), Q9UIF8; AlphaScreen BAZ2B-H3K14Ac peptide displacement; Potency, µM (series often up to 114 µM), without a hit: at the highest dose activity change, negative = inhibition, hits mostly inhibitors; hit rate 4.4% among 360,000; AID 504333, 2011; also: % is scaled to controls: 0 for no effect and ±100 for the full control effect; nearly all actives have a fitted effect of over 60% in size
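Protein-peptide AlphaScreen: BAZ2B 50 nM, b-H3K14Ac 50 nM, 1x PBS pH 7.4 + 0.01% Tween-20. Preincubation 30 min RT; cpd 30 min RT (top 110 uM); beads 20 min RT, light-protected.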
JMJD2A Tudor inh: qHTS Assay for Inhibitors of JMJD2A-Tudor Domain. Lysine-specific demethylase 4A (Homo sapiens), O75164. AlphaScreen JMJD2A-Tudor / H3K4me3 peptide binding. AID 504339, 2011. Potency, µM (series often up to 114 µM), without a hit: top-dose activity change, negative = inhibition, most hits filed as inhibitors. hit rate 4.4% among 390,000; also: % is scaled to controls: 0 for no effect and ±100 for the full control effect; nearly all actives have a fitted effect of over 50% in size
* hit, by the source's call; ? = inconclusive; / = no result given; [ ] = remark or other dose. Sampled rows, rich in hits. Any-hit rate of the full collection: about 12%. Calls follow the shape of the dose curve; as a rule, active = well fitted curve in the direction sought with a large enough effect; inconclusive = small, poorly fitted or top-dose-only effect, or another doubt; inactive = no such curve, though single readings can be large; an effect the other way counts as inactive or inconclusive. Potency is read from the fitted curve at half-maximal effect.

SMILES | Sfp inh | G9a inh | HP1b binding inh | BAZ2B block | JMJD2A Tudor inh
Cc1cccc(NC(=O)CCn2nc(C)c3c(C)n(-c4ccccc4)nc3c2=O)c1C | / | -24%[59 µM] | 7% | -14% | -9%
COc1ccc(-c2cc(C(F)(F)F)nc(-n3cc(Br)cn3)n2)cc1 | 22µM* | 8%[12.7 µM] | 35% | 23% | -3%
CCn1c(COc2ccccc2)nnc1SCC(=O)NC1CC1 | 17% | 0% | 41% | -3% | -15%
c1cc(Nc2ncnc3sc4c(c23)CCC4)ccn1 | 10% | -22% | 13% | -1% | -16%
CCCOC(c1ccccc1)(c1ccccc1)C(Oc1nc(C)cc(C)n1)C(=O)O (configuration not stated) | 3% | 71µM* | 31% | -16% | -4%
CCC(C)(C)NC(=O)CN(C(=O)CCC(=O)Nc1nccs1)c1ccc(C)cc1 | 30% | -3% | 50% | 6% | -11%
Cc1ccc(CNC(=O)CC(C)S(=O)(=O)c2ccc3c(c2)NC(=O)CS3)o1 (configuration not stated) | 25µM* | / | -13% | -24% | -8%
CC1=C(c2ccccc2)[N+](=O)C2(CCCCC2)N1[O-] | 8% | 50µM* | 3% | -13% | -14%
CCOc1ccc2ncc3c(-c4ccc(C)cc4)nn(-c4cccc(F)c4)c3c2c1 | / | 9%[59 µM] | 39% | / | -10%
CCOC(=O)C1=C(C)NC(C)=C(C(=O)OCC)C1c1ccco1 | -13% | / | 15% | -11% | -14%
CCOc1ccccc1-n1c(=S)sc2c(=O)n(-c3ccccc3)c(=S)[nH]c21 | 4% | 16%[59 µM] | 24% | -30% | 79µM*
COc1ccc(-c2nc3scc(CCNS(=O)(=O)c4ccc(C)cc4)n3n2)cc1 | / | 5%[59 µM] | 15% | -9% | -6%
CCOc1cc(-c2nnc(SCC(=O)Nc3ccc(F)c(F)c3)nc2-c2ccc(OC)c(OCC)c2)ccc1OC | / | 13µM* | 23% | ? | -16%
Cc1ccccc1C(=O)N=c1c(C#N)cc2c(=O)n3cccc(C)c3nc2n1Cc1ccco1 | 50µM* | 15% | / | 7% | /
Nc1ccc(Oc2ccccc2-c2ccccc2)cc1 | / | / | ? | / | 50µM*
CC(C)N=c1scc(-c2ccco2)n1/N=C/c1ccc(O)c(O)c1 | ? | ? | ? | 32µM* | 40µM*
CCOC(=O)c1ccc(NC(=O)c2nc(S(=O)(=O)Cc3ccccc3)ncc2Cl)cc1 | ? | 22µM* | -11%[57 µM] | -29% | -16%
O=C(c1ccccc1)N1CCN(Cc2ccccc2Br)CC1 | -25% | ? | ? | 50µM* | 5µM*
Cc1ccc(C(=O)c2oc3ccccc3c2NC(=O)c2nc(S(C)(=O)=O)ncc2Cl)cc1F | / | -1%[59 µM] | 15% | -2% | -20%
COc1ccc(OC)c(NC(=O)c2c(NC(=O)CCC(=O)O)sc3c2CCCCC3)c1 | 50µM* | 45µM* | -19% | -37% | ?
Cc1cc2c(cc3c(SCc4ccc(Cl)cc4)nnc(C)n32)o1 | / | 4.5µM* | -14% | 28µM* | ?
COc1ccccc1/C=C/C(=O)Nc1nc(N)n(-c2ccccc2)n1 | 30% | 14% | 42% | 56µM* | -16%
CC(=O)C1=C(O)C(=O)N(c2ccc(Br)cn2)C1c1ccc(Br)cc1 (configuration not stated) | ? | 56µM* | -13% | ? | 22µM*
O=[N+]([O-])c1ccc(NCCCO)c(S(=O)(=O)N2CCOCC2)c1 | -11% | 6% | 26% | 7% | -2%
O=C(NCc1cccs1)C(Cc1ccccc1)n1cccc1 (configuration not stated) | -6% | 45µM* | 9% | -37% | -25%
CCc1noc(C)c1C(=O)Nc1ccccc1N1CCOCC1 | / | 6%[0.501 µM] | 5% | -13% | -12%
CN(C)c1ccc(/C=C2\C(=O)Nc3ccccc32)c2ccccc12 | -22% | / | / | / | /
